# Assay outcomes deposited in PubChem BioAssay by National Center for Advancing Translational Sciences (NCATS).
# HepG2 tox – kills HepG2 cells in TGF-b inhibitor counter-screen. Potency, µM (titrated, usually from 46.1 µM), inactives show top-dose activity change, negative = cytotoxicity, usual class: cytotoxic. 410,000 tested, 0.76% active. HepG2 CAGA-GFP viability, ATP luminescence, 18 h. AID 588856; also: potency is read from the fitted curve at half-maximal effect
#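 CellTiter-Glo luminescence gave cytotoxicity after 18 hours at 37 degrees C. The cells were HepG2 CAGA-GFP in 1% FBS DMEM, stimulated with 500 pg/mL TGF-beta after compound addition. %Activity was normalised to no-cell wells (complete cell-killing) and DMSO (no toxicity), and curves were fitted and classified.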
# TGFb SMAD3 inh – blocks TGF-b signaling. 410,000 tested, 1.2% active. AID 588855. HepG2 CAGA-GFP TGF-b/SMAD3 reporter, GFP fluorescence, 18 h; TGF-beta stimulated, 500 pg/mL final. Potency, µM (titrated, usually from 46.1 µM), for the others: at the highest dose activity, negative = inhibition, hits mostly inhibitors; also: potency is read from the fitted curve at half-maximal effect; % is scaled to controls: 0 for no effect and ±100 for the full control effect; nearly all actives have a fitted effect of over 65% in size
#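 First, reporter cells (HEPG2 CAGA-GFP) rested 2 h at 37 degrees C. Next, compounds were pinned in and TGF-beta added to 500 pg/mL final. After 18 h, GFP was imaged per cell and summed per well.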
# TDP1 cell CPT – growth inhibition of DT40 Tdp1-/-;hTDP1 cells with camptothecin (screen for TDP1 inhibitors) | chicken DT40 Tdp1-/-;hTDP1 cells + 20 nM CPT, ATP luminescence, 48 h | Potency, µM (top dose mostly 46.2 µM), without a hit: at the top dose activity change, negative = growth inhibition, usual class: inhibitors | 420,000 tested, 12% active | AID 686979; also: potency is read from the fitted curve at half-maximal effect; % is scaled to controls: 0 for no effect and ±100 for the full control effect; nearly all actives have a fitted effect of over 55% in size
#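 Chicken DT40 Tdp1-/- cells complemented with human TDP1, 400 cells/well, exposed to compounds plus 20 nM camptothecin for at least 48 h at 37 C; viability read as ATP content by CellTiter-Glo luminescence.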
# IL-1B inflam inh – inhibitors of inflammasome signaling (IL-1 beta secretion) | THP-1 LPS/ATP IL-1B secretion, AlphaLISA, 16 h; stronger effect = lower value | AID 743279 | 360,000 tested, 4.7% active | activity change, % at 57.5 µM; in the data active = activity change below about -50%; inconclusive = mostly about -30% to -49%; also: % is scaled to controls: 0 for no effect and ±100 for the full control effect
#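 Secreted IL-1B measured by AlphaLISA bead assay after 16 h compound exposure of THP-1 cells; compounds (final up to 57.5 uM) added 1 h before LPS (250 ng/mL) and ATP (1.25 mM) stimulation; lower signal means less secretion.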
# S-ASM inh – inhibitors of human secretory acid sphingomyelinase; P17405; AID 504937; placental ASM, HMU-PC fluorogenic substrate, 60 min; 340,000 tested, 0.006% active; Potency, µM (series often up to 57.5 µM), for inactives: at the highest dose activity change, negative = inhibition, usual class: inhibitors; also: potency is read from the fitted curve at half-maximal effect
# Target sequence (P17405 47-631 limits assumed): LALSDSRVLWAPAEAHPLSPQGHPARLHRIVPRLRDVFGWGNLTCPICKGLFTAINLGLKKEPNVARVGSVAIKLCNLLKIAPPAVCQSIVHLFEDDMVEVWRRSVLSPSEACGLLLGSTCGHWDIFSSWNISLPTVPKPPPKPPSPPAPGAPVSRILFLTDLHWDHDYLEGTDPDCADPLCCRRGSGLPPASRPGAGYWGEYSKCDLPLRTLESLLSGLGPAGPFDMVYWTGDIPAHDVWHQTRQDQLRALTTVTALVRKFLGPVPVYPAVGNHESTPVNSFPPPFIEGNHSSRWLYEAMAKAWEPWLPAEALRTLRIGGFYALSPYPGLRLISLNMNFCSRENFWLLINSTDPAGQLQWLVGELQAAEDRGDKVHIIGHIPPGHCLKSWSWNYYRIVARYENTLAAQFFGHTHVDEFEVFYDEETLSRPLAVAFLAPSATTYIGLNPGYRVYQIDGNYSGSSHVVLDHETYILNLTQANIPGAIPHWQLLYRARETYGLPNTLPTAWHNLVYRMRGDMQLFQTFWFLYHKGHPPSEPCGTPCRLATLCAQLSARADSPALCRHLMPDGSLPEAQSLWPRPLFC
#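 Human placenta-derived ASM preincubated with compound 10 min at room temperature, then reacted with 9 uM (final) fluorogenic HMU-PC substrate for 60 min at 37 C. Stop solution raises pH to 10; fluorescence read at Ex 386/Em 447 nm.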
# DT40 TDP1 no CPT – qHTS for Inhibitors of human tyrosyl-DNA phosphodiesterase 1 (TDP1): qHTS in cells in absence of CPT. DT40 Tdp1-/- hTDP1 cells, no CPT, ATP luminescence, 48 h. Potency, µM (doses to about 46.2 µM), inactives show at the top dose activity change, negative = growth inhibition, most hits filed as inhibitors. 420,000 tested, 15% active; also: potency is read from the fitted curve at half-maximal effect; % is scaled to controls: 0 for no effect and ±100 for the full control effect; nearly all actives have a fitted effect of over 55% in size
#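 DT40 Tdp1-/-;hTDP1 cells, no CPT (DMSO vehicle only), 400 cells/well; compounds pin-transferred; ≥48 hr, 37 °C; CellTiter-Glo 30 min RT dark, luminescence read.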
# The depositor's hits bear a star; ? = inconclusive; . = no result given; ! = a repeat was not active. In the library only some 19% were active in any assay of this set; here they are far more common. Unless noted, calls follow the shape of the dose curve; as a rule, active = well fitted curve in the direction sought with a large enough effect; inconclusive = small, poorly fitted or top-dose-only effect, or another doubt; inactive = no such curve, though single readings can be large; an effect the other way counts as inactive or inconclusive.
SMILES,HepG2 tox,TGFb SMAD3 inh,TDP1 cell CPT,IL-1B inflam inh,S-ASM inh,DT40 TDP1 no CPT
Cc1oc(-c2ccc(C(=O)NCCC(C)C)cc2)nc1CS(=O)(=O)c1ccccc1,-80%,17%,-23%,.,.,-18%
CCCc1cc(N2CCN(c3ccccc3F)CC2)n2cnnc2n1,-16%,-22%,18µM*,.,.,26µM*
CN(Cc1cccs1)C(=O)C1CC(=O)N(Cc2ccccc2)C1 (configuration not stated),6%,-1%,10%,7,4%,-15%
CC1CCN(C2CCN(C(=O)c3ccccc3F)CC2)CC1,11µM*,-9%,13%,-4,1%,-13%
CCC(=O)Nc1ccc(S(=O)(=O)N2CCc3ccccc32)cc1,-24%,-14%,?,33,1%,-27%
CCN1CCc2c(sc(NC(=O)Cc3ccccc3)c2C(=O)OC)C1,-3%,-11%,12µM*,?,66%,?
COc1ccc(C(=O)Nc2ccncc2)cc1[N+](=O)[O-],9%,8%,-29%,-79*,4%,-20%
O=C(C=CC(=O)OC1CCCCC1)OC1CCCCC1,-4%,0%,-28%,-88*,-4%,?
Cc1ccn2c(Nc3ccccc3C)c(-c3cccnc3)nc2c1,-47%,-9%,16µM*,-14,-3%,?
C[n+]1c2n(c3ccccc31)N=C(c1ccc(Cl)cc1)CS2,-13%,0%,1.2µM*,-74*,-4%,0.92µM*
COc1ccc(/C=C(\C#N)c2nc3ccc(C)cc3[nH]2)cc1Oc1ccc(C(F)(F)F)cc1[N+](=O)[O-],-9%,-1%,?,51,4%,16µM*
COc1ccccc1N1CCN(C(=O)c2c(-c3c(F)cccc3Cl)noc2C)CC1,4%,0%,23µM*,45,3%,13µM*
CC(=O)[C@@]1(O)CCC2C3CC[C@H]4C[C@@H](O)CC[C@]4(C)C3CC[C@@]21C (some centres not stated),17%,21%,7%,9,2%,-6%
CCOC(=O)c1nc(-c2ccc(OC)c(OC)c2)no1,-3%,0%,-10%,16,-1%,-5%
Cc1cccc(-c2nc(CN3CCCC(C(=O)NCCc4ccc(Cl)cc4)C3)c(C)o2)c1 (configuration not stated),-21%,-23%,16µM*,.,.,8.2µM*
CCCCCCCCCC(=O)O[C@H](CC(=O)O)C[N+](C)(C)C,.,.,2%,.,.,-3%
O=C(Nc1ccc2sccc2c1)c1cccc(N2C(=O)CCC2=O)c1,6%,0%,7%,-4,-4%,-1%
Brc1ccc(CN2CCc3nc(Nc4ccccc4)ncc3C2)s1,-22%,?,?,.,.,?
COc1ccc(NC(=O)NCCN2CCN(c3cc(OC)ccc3OC)CC2)cc1,-2%,-1%,-8%,-22,4%,-3%
COCCn1c(SCC(=O)Nc2ccc(OC)cc2OC)nc2ccccc2c1=O,-53%,-6%,-18%,5,-1%,3%
Cc1ccc(NC(=O)/C(C#N)=C(\N)C(Cl)(Cl)Cl)nc1,-38%,?,0.58µM*,-100*,11%,2.1µM*
